Assay results reported in the supplement of paper PMC11732987, “Enantioselective OTUD7B fragment discovery through chemoproteomics screening and high-throughput optimisation” (Communications Chemistry, 2025).

How the values were obtained:
Assay in all cases: log2 ratio of Biotin-Ahx-Ub-VS probe labelling (fragment/DMSO); higher = less target engagement (more negative = stronger competition), active = hit call of the paper (q ≤ 0.05, log2 ratio ≤ -1)
Details in all cases: compound concentration: 200 uM; treatment time: 3 h
USP42 = molecular target: T1, USP42 (UniProt Q9H9J4)
T1 sequence (whole entry): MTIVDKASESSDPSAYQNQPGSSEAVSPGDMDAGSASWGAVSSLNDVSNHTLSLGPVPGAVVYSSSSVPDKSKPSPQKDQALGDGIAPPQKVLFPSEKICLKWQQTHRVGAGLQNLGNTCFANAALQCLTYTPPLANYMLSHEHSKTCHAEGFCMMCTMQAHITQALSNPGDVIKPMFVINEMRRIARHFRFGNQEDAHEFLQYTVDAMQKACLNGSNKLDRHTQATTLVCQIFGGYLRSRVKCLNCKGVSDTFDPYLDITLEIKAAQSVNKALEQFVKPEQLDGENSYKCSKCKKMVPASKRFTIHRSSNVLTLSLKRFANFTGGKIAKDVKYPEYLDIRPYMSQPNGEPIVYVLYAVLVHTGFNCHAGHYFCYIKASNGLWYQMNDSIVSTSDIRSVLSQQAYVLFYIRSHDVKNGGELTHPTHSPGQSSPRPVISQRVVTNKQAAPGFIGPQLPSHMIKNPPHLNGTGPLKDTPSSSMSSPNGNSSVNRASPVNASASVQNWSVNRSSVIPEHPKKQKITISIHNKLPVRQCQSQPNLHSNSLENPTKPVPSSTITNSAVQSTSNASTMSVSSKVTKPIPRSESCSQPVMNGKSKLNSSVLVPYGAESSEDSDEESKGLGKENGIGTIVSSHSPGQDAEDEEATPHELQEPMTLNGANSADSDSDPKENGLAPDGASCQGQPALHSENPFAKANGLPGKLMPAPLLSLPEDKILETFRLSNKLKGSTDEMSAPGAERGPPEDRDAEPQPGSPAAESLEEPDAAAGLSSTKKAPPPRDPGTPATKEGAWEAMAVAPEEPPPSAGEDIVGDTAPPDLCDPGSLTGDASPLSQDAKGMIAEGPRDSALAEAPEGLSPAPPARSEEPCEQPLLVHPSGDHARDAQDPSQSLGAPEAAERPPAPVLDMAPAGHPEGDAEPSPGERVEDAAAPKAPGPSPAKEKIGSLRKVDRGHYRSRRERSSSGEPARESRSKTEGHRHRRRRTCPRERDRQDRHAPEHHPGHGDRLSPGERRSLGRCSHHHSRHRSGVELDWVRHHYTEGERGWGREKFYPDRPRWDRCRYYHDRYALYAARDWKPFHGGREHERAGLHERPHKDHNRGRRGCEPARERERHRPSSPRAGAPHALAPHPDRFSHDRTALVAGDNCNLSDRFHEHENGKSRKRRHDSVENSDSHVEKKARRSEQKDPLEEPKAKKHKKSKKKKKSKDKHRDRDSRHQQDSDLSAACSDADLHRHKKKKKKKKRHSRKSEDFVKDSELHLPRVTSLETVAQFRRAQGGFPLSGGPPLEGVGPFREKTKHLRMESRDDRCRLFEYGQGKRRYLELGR
In short: (§1)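 Fragment (200 µM) or vehicle was incubated for 3 h with triplicate HEK293T lysate samples of 495 µg, which were then treated with Biotin-Ahx-Ub-VS at 0.5 µM final for 1 h. Labelled DUBs were enriched on NeutrAvidin, digested with LysC and trypsin, and analysed by diaPASEF LC-MS/MS. Values are average log2 fragment/vehicle ratios from an unpaired t-test on global-median-normalised Spectronaut label-free quantities, using proteins with ≥2 unique peptides.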

USP46 = USP46 (UniProt P62068)
In short: as §1

USP47 = molecular target: T2, USP47 (UniProt Q96K76)
T2 sequence (whole entry): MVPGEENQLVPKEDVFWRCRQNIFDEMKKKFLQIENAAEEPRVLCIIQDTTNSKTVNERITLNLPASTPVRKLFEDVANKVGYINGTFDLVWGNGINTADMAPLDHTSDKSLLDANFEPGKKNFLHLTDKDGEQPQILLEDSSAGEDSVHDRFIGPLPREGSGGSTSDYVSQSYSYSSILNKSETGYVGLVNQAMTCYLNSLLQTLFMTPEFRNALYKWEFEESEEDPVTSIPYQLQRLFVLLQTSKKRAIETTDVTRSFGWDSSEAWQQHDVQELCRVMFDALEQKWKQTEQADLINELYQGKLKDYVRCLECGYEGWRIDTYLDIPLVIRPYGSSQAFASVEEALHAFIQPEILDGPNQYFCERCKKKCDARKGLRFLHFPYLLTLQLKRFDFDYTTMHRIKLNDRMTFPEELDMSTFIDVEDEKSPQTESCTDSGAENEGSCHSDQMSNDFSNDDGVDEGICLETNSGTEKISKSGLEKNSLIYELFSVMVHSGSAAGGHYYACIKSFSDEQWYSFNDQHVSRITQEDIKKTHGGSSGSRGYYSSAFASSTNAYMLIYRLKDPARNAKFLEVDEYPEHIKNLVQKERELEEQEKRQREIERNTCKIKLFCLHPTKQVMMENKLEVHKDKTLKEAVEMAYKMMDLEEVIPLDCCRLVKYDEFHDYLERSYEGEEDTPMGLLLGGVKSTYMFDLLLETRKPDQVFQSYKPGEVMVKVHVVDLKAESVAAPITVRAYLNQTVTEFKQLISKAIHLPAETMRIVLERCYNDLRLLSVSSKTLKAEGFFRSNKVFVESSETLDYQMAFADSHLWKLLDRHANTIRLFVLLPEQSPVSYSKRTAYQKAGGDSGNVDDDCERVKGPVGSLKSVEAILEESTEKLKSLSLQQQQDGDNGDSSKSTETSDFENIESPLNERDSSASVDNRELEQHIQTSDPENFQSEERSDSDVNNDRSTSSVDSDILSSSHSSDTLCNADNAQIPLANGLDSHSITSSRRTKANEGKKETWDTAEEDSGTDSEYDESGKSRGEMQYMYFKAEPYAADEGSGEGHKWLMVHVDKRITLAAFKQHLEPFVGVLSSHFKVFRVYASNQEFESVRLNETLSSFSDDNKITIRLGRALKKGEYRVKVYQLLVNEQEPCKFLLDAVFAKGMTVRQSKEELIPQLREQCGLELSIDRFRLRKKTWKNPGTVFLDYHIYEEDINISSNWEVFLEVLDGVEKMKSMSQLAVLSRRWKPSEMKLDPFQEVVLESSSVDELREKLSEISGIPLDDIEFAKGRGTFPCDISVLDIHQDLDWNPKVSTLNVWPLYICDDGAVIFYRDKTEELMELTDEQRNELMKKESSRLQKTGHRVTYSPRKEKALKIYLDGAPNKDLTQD
In short: as §1

USP48 = molecular target: T3, USP48 (UniProt Q86UV5)
T3 sequence (whole entry): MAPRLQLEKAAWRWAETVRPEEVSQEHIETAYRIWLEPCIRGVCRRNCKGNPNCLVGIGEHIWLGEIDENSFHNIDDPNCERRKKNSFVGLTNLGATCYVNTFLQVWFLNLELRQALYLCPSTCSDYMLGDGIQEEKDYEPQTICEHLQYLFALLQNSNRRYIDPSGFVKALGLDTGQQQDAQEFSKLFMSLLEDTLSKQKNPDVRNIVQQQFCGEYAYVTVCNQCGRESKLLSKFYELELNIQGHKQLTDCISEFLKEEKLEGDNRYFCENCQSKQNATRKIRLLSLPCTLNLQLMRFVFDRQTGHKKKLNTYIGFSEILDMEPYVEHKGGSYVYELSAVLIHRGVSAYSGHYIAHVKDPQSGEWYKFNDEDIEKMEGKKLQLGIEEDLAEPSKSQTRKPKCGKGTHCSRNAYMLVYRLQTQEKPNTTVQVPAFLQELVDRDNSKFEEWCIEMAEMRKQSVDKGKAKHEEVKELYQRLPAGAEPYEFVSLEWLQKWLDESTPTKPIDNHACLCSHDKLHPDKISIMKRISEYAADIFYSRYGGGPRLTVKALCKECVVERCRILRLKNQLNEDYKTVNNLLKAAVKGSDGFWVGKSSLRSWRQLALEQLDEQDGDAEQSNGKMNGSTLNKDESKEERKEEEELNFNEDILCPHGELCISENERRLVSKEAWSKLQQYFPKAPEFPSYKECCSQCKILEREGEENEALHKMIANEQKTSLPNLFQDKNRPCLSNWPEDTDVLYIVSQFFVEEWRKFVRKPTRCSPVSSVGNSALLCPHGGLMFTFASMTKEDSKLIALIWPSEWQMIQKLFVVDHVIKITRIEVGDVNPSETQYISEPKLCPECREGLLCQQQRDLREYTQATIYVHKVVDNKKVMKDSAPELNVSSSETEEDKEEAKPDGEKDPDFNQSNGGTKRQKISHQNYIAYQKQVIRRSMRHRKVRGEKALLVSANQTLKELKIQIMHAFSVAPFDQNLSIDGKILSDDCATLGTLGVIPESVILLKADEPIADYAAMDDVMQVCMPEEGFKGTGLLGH
In short: as §1

USP5 = molecular target: T4, USP5 (UniProt P45974)
T4 sequence (whole entry): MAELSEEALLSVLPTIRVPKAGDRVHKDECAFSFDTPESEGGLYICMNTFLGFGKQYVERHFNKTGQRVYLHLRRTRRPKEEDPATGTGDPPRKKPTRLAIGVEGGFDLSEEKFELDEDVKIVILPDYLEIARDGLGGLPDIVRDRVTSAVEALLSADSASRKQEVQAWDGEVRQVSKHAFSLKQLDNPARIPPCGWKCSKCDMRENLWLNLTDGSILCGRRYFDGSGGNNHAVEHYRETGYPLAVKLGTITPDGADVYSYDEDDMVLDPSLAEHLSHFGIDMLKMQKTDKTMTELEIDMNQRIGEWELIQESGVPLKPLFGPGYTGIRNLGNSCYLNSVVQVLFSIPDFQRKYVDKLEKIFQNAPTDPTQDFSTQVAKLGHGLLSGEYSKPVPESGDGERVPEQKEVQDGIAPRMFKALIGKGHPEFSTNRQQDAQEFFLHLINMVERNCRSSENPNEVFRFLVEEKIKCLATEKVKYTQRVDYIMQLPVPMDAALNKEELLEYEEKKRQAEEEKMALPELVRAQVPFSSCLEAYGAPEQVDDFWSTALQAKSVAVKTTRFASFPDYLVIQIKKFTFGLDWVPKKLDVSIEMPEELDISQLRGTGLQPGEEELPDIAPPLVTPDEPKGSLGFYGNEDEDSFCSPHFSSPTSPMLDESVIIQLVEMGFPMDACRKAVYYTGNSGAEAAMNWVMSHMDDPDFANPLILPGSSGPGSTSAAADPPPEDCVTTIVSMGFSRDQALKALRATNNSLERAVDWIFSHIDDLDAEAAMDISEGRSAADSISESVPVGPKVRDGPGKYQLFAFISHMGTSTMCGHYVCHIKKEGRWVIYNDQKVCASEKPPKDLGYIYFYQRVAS
In short: as §1

USP54 = USP54 (UniProt Q70EL1)
In short: as §1

USP7 = USP7 (UniProt Q93009)
In short: as §1

USP8 = molecular target: T5, USP8 (UniProt P40818)
T5 sequence (whole entry): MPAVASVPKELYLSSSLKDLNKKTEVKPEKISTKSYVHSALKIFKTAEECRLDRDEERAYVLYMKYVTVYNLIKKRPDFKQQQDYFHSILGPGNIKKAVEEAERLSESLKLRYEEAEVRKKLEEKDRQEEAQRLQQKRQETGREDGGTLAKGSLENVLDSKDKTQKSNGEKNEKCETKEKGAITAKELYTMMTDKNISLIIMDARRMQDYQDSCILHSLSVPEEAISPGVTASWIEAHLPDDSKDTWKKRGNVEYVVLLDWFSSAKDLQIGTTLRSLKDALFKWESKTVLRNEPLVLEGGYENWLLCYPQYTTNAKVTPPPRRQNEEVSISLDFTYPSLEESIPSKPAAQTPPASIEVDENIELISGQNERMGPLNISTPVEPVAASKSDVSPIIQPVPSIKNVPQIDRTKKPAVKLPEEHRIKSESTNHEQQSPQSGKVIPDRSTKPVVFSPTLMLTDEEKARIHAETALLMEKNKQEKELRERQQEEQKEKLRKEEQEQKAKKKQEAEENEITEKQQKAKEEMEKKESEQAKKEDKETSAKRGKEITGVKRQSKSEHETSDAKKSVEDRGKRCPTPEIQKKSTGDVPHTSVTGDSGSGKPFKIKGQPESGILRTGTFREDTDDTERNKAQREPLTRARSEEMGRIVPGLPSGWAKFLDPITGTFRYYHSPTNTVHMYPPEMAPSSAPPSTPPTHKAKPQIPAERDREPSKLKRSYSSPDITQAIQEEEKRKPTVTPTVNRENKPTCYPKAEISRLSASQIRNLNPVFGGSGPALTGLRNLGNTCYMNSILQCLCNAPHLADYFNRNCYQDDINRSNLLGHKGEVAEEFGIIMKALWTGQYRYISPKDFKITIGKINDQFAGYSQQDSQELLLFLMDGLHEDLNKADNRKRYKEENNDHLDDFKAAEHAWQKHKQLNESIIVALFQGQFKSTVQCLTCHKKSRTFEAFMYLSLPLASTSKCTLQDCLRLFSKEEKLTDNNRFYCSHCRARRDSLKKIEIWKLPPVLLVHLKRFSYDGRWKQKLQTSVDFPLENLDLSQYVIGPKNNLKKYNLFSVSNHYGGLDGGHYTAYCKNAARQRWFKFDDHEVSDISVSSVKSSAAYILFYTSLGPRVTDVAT
In short: as §1

USP9X = USP9X (UniProt Q93008)
In short: as §1

UniProt O00487 = molecular target: UniProt O00487
In short: as §1

Measured: log2 ratio of Biotin-Ahx-Ub-VS probe labelling

USP7, sequence (Q93009 whole entry, looked up): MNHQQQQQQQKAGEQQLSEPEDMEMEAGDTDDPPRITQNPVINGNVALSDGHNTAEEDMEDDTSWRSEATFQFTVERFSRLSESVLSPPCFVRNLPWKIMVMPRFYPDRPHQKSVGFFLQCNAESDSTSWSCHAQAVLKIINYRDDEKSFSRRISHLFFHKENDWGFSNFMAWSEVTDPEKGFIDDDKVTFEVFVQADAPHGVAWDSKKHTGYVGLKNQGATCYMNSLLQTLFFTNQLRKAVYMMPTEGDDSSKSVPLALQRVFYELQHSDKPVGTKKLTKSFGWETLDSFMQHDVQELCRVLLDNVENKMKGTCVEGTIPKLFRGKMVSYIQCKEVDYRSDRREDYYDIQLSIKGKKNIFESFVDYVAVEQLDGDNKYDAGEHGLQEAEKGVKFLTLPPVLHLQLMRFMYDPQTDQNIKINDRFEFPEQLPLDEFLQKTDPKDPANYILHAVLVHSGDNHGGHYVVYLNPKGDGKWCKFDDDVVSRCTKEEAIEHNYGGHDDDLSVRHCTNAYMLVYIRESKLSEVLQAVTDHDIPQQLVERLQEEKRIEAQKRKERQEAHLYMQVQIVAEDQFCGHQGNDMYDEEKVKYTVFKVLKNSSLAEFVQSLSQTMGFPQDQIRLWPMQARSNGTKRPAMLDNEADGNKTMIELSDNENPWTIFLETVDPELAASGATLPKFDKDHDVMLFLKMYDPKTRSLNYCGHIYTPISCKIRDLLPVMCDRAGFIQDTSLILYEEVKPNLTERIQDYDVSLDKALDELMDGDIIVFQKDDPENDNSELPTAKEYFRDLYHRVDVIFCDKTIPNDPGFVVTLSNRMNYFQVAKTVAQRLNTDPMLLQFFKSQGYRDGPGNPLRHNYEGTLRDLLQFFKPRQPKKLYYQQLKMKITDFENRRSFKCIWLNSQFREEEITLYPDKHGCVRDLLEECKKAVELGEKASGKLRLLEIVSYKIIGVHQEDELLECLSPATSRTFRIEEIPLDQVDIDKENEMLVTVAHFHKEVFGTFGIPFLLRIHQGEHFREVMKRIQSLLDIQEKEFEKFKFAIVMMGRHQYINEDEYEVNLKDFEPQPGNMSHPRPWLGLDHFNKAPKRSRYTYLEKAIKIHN
USP54, sequence (Q70EL1 whole entry): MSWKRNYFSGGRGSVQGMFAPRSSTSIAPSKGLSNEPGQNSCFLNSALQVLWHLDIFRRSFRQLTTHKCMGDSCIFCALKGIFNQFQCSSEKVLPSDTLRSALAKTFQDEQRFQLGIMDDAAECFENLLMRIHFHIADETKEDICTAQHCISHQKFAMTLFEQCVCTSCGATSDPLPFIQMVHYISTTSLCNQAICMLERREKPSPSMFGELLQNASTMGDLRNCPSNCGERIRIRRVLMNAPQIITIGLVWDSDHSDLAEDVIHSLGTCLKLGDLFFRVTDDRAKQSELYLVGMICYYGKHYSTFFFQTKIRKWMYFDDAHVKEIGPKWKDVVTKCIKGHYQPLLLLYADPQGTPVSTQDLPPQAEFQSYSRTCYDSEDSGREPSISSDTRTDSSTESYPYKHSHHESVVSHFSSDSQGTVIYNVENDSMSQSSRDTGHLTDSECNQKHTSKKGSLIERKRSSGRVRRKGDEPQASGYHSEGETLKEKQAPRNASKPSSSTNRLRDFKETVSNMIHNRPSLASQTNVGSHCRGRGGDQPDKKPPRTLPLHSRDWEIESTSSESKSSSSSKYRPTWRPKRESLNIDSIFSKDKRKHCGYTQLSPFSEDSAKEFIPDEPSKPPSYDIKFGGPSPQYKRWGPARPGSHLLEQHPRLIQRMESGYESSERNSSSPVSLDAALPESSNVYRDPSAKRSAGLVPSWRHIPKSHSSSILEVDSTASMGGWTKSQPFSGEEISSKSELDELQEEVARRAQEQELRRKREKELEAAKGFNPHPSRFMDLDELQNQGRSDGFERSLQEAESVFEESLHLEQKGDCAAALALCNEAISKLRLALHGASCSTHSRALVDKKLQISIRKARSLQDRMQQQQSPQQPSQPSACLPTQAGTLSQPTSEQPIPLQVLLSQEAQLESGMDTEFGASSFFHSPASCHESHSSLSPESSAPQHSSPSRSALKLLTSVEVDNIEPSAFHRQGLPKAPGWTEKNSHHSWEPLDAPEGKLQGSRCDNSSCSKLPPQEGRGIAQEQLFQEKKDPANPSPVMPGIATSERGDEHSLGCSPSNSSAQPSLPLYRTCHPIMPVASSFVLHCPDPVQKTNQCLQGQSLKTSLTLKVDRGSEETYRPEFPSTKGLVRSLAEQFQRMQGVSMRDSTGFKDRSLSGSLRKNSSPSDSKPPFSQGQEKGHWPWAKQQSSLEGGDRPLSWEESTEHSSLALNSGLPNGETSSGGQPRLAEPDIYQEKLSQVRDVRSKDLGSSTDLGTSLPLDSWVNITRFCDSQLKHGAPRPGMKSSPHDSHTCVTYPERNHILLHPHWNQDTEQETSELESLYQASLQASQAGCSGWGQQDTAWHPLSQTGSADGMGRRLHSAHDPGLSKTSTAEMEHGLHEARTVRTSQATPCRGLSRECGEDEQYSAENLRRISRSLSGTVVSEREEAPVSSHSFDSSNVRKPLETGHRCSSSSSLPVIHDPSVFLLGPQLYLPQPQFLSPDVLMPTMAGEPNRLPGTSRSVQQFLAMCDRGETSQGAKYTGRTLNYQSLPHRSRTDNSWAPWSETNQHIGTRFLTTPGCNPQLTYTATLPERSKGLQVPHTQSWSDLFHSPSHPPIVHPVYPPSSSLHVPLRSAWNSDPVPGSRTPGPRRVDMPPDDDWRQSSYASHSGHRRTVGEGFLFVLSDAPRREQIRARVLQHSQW
UniProt O00487, sequence (O00487 whole entry): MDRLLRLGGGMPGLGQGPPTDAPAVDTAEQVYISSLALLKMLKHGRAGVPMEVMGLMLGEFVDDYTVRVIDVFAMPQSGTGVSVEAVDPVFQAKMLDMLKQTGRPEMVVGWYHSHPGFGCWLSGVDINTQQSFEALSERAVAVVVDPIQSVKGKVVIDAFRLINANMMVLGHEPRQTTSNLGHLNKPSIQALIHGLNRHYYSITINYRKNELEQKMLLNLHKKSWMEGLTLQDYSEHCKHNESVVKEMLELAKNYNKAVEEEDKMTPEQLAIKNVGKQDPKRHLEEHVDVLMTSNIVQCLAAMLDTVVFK
USP46, sequence (P62068 whole entry): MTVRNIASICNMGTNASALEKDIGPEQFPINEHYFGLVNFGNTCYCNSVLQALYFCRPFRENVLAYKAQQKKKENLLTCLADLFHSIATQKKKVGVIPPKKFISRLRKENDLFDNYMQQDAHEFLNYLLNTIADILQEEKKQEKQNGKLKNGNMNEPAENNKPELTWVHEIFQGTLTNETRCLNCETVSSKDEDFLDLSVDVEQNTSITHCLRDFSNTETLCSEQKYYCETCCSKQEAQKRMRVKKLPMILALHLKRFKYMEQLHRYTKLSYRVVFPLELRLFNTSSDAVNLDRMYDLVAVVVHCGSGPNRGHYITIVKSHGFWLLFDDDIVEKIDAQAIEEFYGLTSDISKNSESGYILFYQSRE

O=C(CCl)Nc1ccccc1C(F)(F)F
inactive: USP42 0.398 | USP46 0.0498 | USP47 -0.374 | USP48 -0.257 | USP5 -0.323 | USP54 0.637 | USP7 -0.404 | USP8 -0.029 | USP9X -0.0415 | UniProt O00487 -0.162
